# Results: PubChem BioAssay (NCATS)
# Several values for one entry are separate records, joined by “and”; a condition that tells them apart may be missing. Identical values can stand only once. Records with an inconclusive call do not appear. Where a call stands in place of a potency, no number is given. Activity calls are given as the source filed them. Unless noted, calls follow the shape of the dose curve; as a rule, active = well fitted curve in the direction sought with a large enough effect; inconclusive = small, poorly fitted or top-dose-only effect, or another doubt; inactive = no such curve, though single readings can be large; an effect the other way counts as inactive or inconclusive.
# Key:
# [1] = molecular target: Calcium and integrin-binding protein 1 (Homo sapiens) (UniProt Q99828); test: Primary qHTS for Identification of Calcium Integrin Binding Protein 1 (CIB1) Competitor (AID 1508620); details: CIB1-GST / FITC-alphaIIb peptide fluorescence polarization; series mostly up to 57.7 µM;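 also: GST tagged CIB1 binding a fluorescein labelled alphaIIb integrin peptide tracer; top concentration of the series differs between compounds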
# Procedure, shortened: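 Fluorescence polarization competition: CIB1-GST (1 uM final) preincubated with compound 15 min at room temperature, then FITC-labeled alphaIIb peptide (100 nM final) added for another 15 min. Polarization read at Ex 480/Em 540.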
# [2] = A High-Content qHTS Against Drug Library for the Identification of Small Molecules that Inhibit DYT1 Early Onset Primary Dystonia-Associated Cell Pathology (AID 1645839; calls by dose curve); details: HEK293 Flp-In EGFP-delE TorsinA, punctate imaging, 48 h; series mostly up to 46.1 µM
# Procedure, shortened: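 Readout: %pathology, the punctate EGFP-TorsinA distribution from imaging, as the primary channel and cell count as the toxicity counterscreen. HEK293 Flp-In cells expressing delE TorsinA were induced with tetracycline and treated with compound for 48 h.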
# [3] = molecular target: Cytochrome P450 2D6 (Homo sapiens) (UniProt P10635); test: Cytochrome P450 family 2 subfamily D member 6 (CYP2D6) small molecule antagonists: luciferase biochemical (cell-free) qHTS assay (AID 1645840; active = well fitted curve in the direction sought with a large enough effect in the repeat runs; an effect the other way counts as inactive or inconclusive; also: nearly all actives have a fitted effect of over 55% in size; also: potency is read from the fitted curve at half-maximal effect); details: P450-Glo CYP2D6 enzyme, luciferin luminescence, 1 h; series mostly up to 57.4 µM
# Procedure, shortened: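 P450-Glo luminescent screen: recombinant CYP2D6 enzyme–proluciferin substrate mix preincubated with compound 10 min at room temperature, then NADPH regeneration added for 1 h at room temperature. Detection reagent added for 20 min; luciferin light read as relative luminescence units.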
# [4] = Primary qHTS for small molecule stabilizers of the endoplasmic reticulum resident proteome: Secreted ER Calcium Modulated Protein (SERCaMP) assay (AID 1508630); details: SH-SY5Y GLuc-SERCaMP (Gaussia luciferase released on ER calcium loss) secretion, thapsigargin, luminescence; series mostly up to 38.4 µM; also: potency is read from the fitted curve at half-maximal effect
# Procedure, shortened: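 GLuc-SERCaMP-expressing SH-SY5Y cells, pretreated 16 h with compound, are challenged with thapsigargin to empty ER calcium stores; after 4 h, coelenterazine is added directly to the medium and luminescence is imaged.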
# [5] = Counterscreen qHTS for small molecule stabilizers of the endoplasmic reticulum resident proteome: GLuc-NoTag assay (AID 1508627); details: Gaussia luciferase NoTag secretion counterscreen, luminescence, thapsigargin 100 nM for final 4 h; series mostly up to 76.4 µM;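 also: SH-SY5Y cells given compound then 100 nM thapsigargin to empty ER calcium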
# Procedure, shortened: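 SH-SY5Y cells stably expressing constitutively secreted GLuc (no SERCaMP tag) were pre-incubated 5 h, treated with compound for 19 h, then 100 nM thapsigargin for 4 h at 37C; medium GLuc read by coelenterazine luminescence.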
# [6] = Confirmatory qHTS for small molecule stabilizers of the endoplasmic reticulum resident proteome: Secreted ER Calcium Modulated Protein (SERCaMP) assay (AID 1508628); details: SERCaMP secreted luciferase ER calcium/proteostasis reporter; series mostly up to 76.3 µM;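 also: SH-SY5Y cells given compound 16 h then thapsigargin 100 nM for 4 h; nearly all actives have a fitted effect of over 40% in size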
# Procedure, shortened: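 We seeded SH-SY5Y-GLuc-SERCaMP cells, added compounds (three concentrations in the primary run, eleven up to 76.6 uM in confirmation), incubated 16 h, depleted ER calcium with thapsigargin, and read luciferase 4 h later.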
# [7] = molecular target: Cytochrome P450 3A4 (Homo sapiens) (UniProt P08684); test: Cytochrome P450 family 3 subfamily A member 4 (CYP3A4) small molecule antagonists: luciferase qHTS assay (AID 1645841; active = well fitted curve in the direction sought with a large enough effect in the repeat runs; an effect the other way counts as inactive or inconclusive; also: nearly all actives have a fitted effect of over 45% in size); details: P450-Glo CYP3A4 enzyme assay, luciferin luminescence; series mostly up to 57.4 µM
# Procedure, shortened: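 P450-Glo CYP3A4 enzyme with proluciferin substrate was preincubated with DMSO-dissolved compounds for 10 min at room temperature. NADPH regeneration solution started a 1 h reaction. Detection reagent stopped it, and luminescence was read after 20 min.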
# Cytochrome P450 2D6 (Homo sapiens), sequence (P10635 whole entry, looked up): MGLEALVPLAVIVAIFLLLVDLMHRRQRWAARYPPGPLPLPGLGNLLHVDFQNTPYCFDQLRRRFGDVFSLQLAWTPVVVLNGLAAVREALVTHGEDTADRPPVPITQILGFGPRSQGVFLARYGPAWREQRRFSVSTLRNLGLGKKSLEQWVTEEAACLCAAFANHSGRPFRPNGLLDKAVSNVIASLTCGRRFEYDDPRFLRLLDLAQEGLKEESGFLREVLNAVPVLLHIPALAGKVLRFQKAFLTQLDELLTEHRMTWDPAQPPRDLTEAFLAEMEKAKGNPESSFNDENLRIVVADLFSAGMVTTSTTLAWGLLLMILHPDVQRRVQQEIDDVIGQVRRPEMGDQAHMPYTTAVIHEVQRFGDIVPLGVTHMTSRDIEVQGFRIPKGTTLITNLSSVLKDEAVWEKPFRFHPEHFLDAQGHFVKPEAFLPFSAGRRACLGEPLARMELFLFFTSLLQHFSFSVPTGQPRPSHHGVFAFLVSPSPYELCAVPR
# Calcium and integrin-binding protein 1 (Homo sapiens), sequence (Q99828 whole entry, looked up): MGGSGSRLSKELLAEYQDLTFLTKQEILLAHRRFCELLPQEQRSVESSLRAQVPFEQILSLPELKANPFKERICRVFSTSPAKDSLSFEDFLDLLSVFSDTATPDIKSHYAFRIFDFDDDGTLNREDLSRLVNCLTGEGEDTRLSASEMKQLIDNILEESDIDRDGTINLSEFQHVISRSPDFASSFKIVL
# Cytochrome P450 3A4 (Homo sapiens), sequence (P08684 whole entry, looked up): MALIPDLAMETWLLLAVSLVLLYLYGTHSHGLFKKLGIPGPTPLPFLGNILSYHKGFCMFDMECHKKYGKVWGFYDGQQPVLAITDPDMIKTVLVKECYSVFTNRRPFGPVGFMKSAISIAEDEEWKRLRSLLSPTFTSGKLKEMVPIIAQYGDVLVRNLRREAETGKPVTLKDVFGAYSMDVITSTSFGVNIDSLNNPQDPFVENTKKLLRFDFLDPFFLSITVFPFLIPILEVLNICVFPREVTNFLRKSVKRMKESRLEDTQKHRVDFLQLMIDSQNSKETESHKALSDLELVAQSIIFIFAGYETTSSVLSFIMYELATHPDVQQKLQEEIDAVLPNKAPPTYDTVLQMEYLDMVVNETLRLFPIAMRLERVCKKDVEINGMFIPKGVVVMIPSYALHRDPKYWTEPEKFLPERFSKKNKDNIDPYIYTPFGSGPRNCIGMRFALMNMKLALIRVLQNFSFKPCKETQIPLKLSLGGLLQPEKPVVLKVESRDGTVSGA
compound,measurement,setting,value
CCn1cc(C(=O)O)c(=O)c2ccc(C)nc21,Potency,[1],inactive
same,Potency,[2],inactive
same,Potency,[3],inactive
O=c1c(-c2ccc(O)cc2)coc2cc(OC3O[C@H](CO)[C@H](O)[C@H](O)[C@H]3O)cc(O)c12 (stereo not given in full),Potency,[1],inactive
same,Potency,[4],inactive
same,Potency,[3],30.1 µM (active)
O=c1ccn([C@@H]2O[C@H](CO)[C@H](O)[C@H]2O)c(=O)[nH]1,Potency,[5],inactive
same,Potency,[6],inactive
same,Potency,[4],1.68 µM (active)
Cc1ccn(-c2ccc(-c3ncco3)cc2)c(=O)c1-c1ccc2nc(N)ncc2c1,Potency,[1],inactive
same,Potency,[4],inactive
same,Potency,[3],16.9 µM (active)
CCCCCNC(=O)N1CCC(CN(Cc2ccc(Cl)cc2)Cc2ccc([N+](=O)[O-])s2)C1 (stereo not given),Potency,[1],inactive
same,Potency,[4],inactive
same,Potency,[3],2.39 µM (active)
O=C(O)Cc1cccc2ccccc12,Potency,[1],inactive
same,Potency,[2],inactive
same,Potency,[3],inactive
COc1ccc2c(Oc3ccc(NC(=O)c4c(C)n(CC(C)(C)O)n(-c5ccccc5)c4=O)cc3F)ccnc2c1,Potency,[1],inactive
same,Potency,[4],inactive
same,Potency,[3],inactive
Cc1cccc(Nc2nc(-c3ccncc3)cs2)c1,Potency,[1],inactive
same,Potency,[3],0.849 µM (active)
Cc1cnc(C(=O)O)c[n+]1[O-],Potency,[1],inactive
same,Potency,[3],inactive
COc1ccc2c(Oc3ccc(NC(=O)c4c(C)n(CC(C)(C)O)n(-c5ccccc5)c4=O)nc3)ccnc2c1,Potency,[1],inactive
same,Potency,[4],inactive
same,Potency,[3],inactive
c1ccc2c(-c3cnn4cc(-c5ccc(N6CCNCC6)cc5)cnc34)ccnc2c1,Potency,[1],inactive
same,Potency,[4],inactive
same,Potency,[3],inactive
CCS(=O)(=O)N1CC(CC#N)(n2cc(-c3ncnc4[nH]ccc34)cn2)C1,Potency,[1],inactive
same,Potency,[4],inactive
same,Potency,[3],inactive
O=C(CCCCCCC(=O)Nc1ccccc1)NO,Potency,[1],inactive
same,Potency,[4],inactive
same,Potency,[3],4.9 µM (active)
CC(C)(C)c1cc(C(=O)O)c(NC(=O)Nc2ccc3[nH]ncc3c2)s1,Potency,[1],inactive
same,Potency,[4],inactive
same,Potency,[3],3.38 µM (active)
COc1cccc2c1CCCC2CCCN1CCN(C2CCCCC2)CC1 (stereo not given),Potency,[1],inactive
same,Potency,[4],inactive
same,Potency,[3],2.13 µM (active)
same,outcome,[7],inactive
CCCCCCCCCCCC1=C(O)C(=O)C=C(O)C1=O,Potency,[1],inactive
same,Potency,[4],inactive
same,Potency,[3],inactive
same,outcome,[7],inactive
Cc1c(NC(=O)c2ccc(C(C)(C)C)cc2)cccc1-c1cn(C)c(=O)c(Nc2ccc(C(=O)N3CCOCC3)cc2)n1,Potency,[1],inactive
same,Potency,[4],inactive
same,Potency,[3],inactive
COCCOc1nc(-c2ccc(Cl)c(Cl)c2)n(-c2ccc(NC(=O)CCl)cc2)n1,Potency,[1],inactive
same,Potency,[3],0.756 µM (active)
COc1cc2ncnc(-n3nc(-c4ccccn4)nc3N)c2cc1OC,Potency,[1],inactive
same,Potency,[4],inactive
same,Potency,[3],7.56 µM (active)
CCc1ccc(OCc2ccccc2C(=O)Nc2ccc3nc(C)cc(N)c3c2)cc1,Potency,[1],inactive
same,Potency,[4],inactive
same,Potency,[3],0.213 µM (active)
CC(=O)Oc1cc2c(s1)CCN(C(C(=O)C1CC1)c1ccccc1F)C2 (stereo not given),Potency,[1],inactive
same,Potency,[4],inactive
same,Potency,[3],11 µM (active) and 10.7 µM (active)
O=C(NC1CCOCC1)c1ccc(-c2cc(-c3cn[nH]c3-c3ccccn3)ccn2)cc1,Potency,[1],inactive
same,Potency,[4],inactive
same,Potency,[3],inactive
Cc1nc(N)sc1-c1ccnc(Nc2ccc(N3CCOCC3)cc2)n1,Potency,[1],inactive
same,Potency,[4],inactive
same,Potency,[3],inactive
CC=C(C)C(=O)O[C@H]1C(C)=C[C@]23C(=O)[C@@H](C=C(CO)[C@@H](O)[C@]12O)[C@H]1[C@@H](C[C@H]3C)C1(C)C,Potency,[4],inactive
CS(=O)c1ccc(-c2nc(-c3ccc(F)cc3)c(-c3ccncc3)[nH]2)cc1 (stereo not given),Potency,[1],inactive
same,Potency,[4],inactive
same,Potency,[3],6.74 µM (active)
Cc1ccc([C@@H]2O[C@H](CO)[C@@H](O)[C@H](O)[C@@H]2O)cc1Cc1ccc(-c2ccc(F)cc2)s1,Potency,[1],inactive
same,Potency,[4],inactive
same,Potency,[3],23.9 µM (active)
CCOc1ccc(Nc2nc(-c3c(C)nc4ccccn34)cs2)cc1,Potency,[1],inactive
same,Potency,[4],inactive
same,Potency,[3],15.1 µM (active)
CN(C)c1cc(NC(=O)CNC(C)(C)C)c(O)c2c1C[C@@H]1C[C@H]3[C@H](N(C)C)C(=O)C(C(N)=O)=C(O)[C@@]3(O)C(=O)C1=C2O,Potency,[1],inactive
same,Potency,[2],inactive
COc1cc2ncnc(Nc3ccc(F)c(Cl)c3)c2cc1OCCCN1CCOCC1,Potency,[5],inactive
same,Potency,[4],inactive
same,Potency,[3],4.9 µM (active)
Cc1ccc(Nc2cc(-c3cccc(N4C(=O)c5ccccc5C4=O)c3)ncn2)cc1NS(C)(=O)=O,Potency,[1],inactive
same,Potency,[4],inactive
same,Potency,[3],inactive
O=C(Nc1c(Cl)cncc1Cl)c1ccc(OC(F)F)c(OCC2CC2)c1,Potency,[4],inactive
O=C(O)c1cc(-c2ccccc2)nc2ccccc12,Potency,[4],inactive
same,Potency,[2],inactive
same,Potency,[3],inactive
Cc1cccc(C)c1OCC(C)N (stereo not given),Potency,[4],inactive
same,Potency,[2],inactive
same,Potency,[3],13.8 µM (active) and 21.3 µM (active)
CC(C)OC(=O)C(C)(C)Oc1ccc(C(=O)c2ccc(Cl)cc2)cc1,Potency,[4],inactive
same,Potency,[2],inactive
same,Potency,[3],inactive
NC(=O)c1cnc(-c2ccc(C3(N)CCC3)cc2)c(-c2ccccc2)c1,Potency,[4],inactive
CN1[C@@H]2CCC[C@@H]1CC(NC(=O)c1nn(C)c3ccccc13)C2 (stereo not given in full),Potency,[4],inactive
Cc1cc(OCCCc2c(C(=O)O)n(Cc3cccnc3)c3c(-c4c(COc5ccc(N6CCN([S+](C)(=O)[O-])CC6)cc5)nn(C)c4C)cccc23)cc(C)c1Cl,Potency,[4],inactive
CO[C@H]1C=CC=C(C)C(=O)NC2=CC(=O)C(NCCN(C)C)=C(C[C@@H](C)C[C@H](OC)[C@@H](O)[C@@H](C)C=C(C)[C@@H]1OC(N)=O)C2=O,Potency,[4],inactive
